Drawing on PubChem BioAssay AID2073 (Sanford-Burnham Center for Chemical Genomics, 2009), this text covers inhibition for 68 molecules.

Molecules are shown by their SMILES. Hit rate of the full screen: of about 290,000 compounds, about 570 (0.2%) were called active. Another 1% or so got no clear call; they are omitted. No stated cut-off is given here; in the data, active means inhibition mostly above about 51% (no sharp cut-off); inconclusive means no clear call, values can overlap the other calls; inactive means mostly below about 53%. What follows is part of a selection rich in actives, with near analogues and random picks from the rest.

The assay addresses Voltage-dependent N-type calcium channel subunit alpha-1B (Homo sapiens) (UniProt Q00975). As to the kind of experiment: disruptors of CaV2.2 binding to Mint1 – biochemical, HTRF (AID 2073). The following applies: HTRF protein-protein interaction, Mint1-CaV2.2, at 20 µM, stronger effect = higher value.
The mark [1] stands for this setting: measured here: average of repeat tests.

Voltage-dependent N-type calcium channel subunit alpha-1B (Homo sapiens), sequence (Q00975 whole entry, looked up): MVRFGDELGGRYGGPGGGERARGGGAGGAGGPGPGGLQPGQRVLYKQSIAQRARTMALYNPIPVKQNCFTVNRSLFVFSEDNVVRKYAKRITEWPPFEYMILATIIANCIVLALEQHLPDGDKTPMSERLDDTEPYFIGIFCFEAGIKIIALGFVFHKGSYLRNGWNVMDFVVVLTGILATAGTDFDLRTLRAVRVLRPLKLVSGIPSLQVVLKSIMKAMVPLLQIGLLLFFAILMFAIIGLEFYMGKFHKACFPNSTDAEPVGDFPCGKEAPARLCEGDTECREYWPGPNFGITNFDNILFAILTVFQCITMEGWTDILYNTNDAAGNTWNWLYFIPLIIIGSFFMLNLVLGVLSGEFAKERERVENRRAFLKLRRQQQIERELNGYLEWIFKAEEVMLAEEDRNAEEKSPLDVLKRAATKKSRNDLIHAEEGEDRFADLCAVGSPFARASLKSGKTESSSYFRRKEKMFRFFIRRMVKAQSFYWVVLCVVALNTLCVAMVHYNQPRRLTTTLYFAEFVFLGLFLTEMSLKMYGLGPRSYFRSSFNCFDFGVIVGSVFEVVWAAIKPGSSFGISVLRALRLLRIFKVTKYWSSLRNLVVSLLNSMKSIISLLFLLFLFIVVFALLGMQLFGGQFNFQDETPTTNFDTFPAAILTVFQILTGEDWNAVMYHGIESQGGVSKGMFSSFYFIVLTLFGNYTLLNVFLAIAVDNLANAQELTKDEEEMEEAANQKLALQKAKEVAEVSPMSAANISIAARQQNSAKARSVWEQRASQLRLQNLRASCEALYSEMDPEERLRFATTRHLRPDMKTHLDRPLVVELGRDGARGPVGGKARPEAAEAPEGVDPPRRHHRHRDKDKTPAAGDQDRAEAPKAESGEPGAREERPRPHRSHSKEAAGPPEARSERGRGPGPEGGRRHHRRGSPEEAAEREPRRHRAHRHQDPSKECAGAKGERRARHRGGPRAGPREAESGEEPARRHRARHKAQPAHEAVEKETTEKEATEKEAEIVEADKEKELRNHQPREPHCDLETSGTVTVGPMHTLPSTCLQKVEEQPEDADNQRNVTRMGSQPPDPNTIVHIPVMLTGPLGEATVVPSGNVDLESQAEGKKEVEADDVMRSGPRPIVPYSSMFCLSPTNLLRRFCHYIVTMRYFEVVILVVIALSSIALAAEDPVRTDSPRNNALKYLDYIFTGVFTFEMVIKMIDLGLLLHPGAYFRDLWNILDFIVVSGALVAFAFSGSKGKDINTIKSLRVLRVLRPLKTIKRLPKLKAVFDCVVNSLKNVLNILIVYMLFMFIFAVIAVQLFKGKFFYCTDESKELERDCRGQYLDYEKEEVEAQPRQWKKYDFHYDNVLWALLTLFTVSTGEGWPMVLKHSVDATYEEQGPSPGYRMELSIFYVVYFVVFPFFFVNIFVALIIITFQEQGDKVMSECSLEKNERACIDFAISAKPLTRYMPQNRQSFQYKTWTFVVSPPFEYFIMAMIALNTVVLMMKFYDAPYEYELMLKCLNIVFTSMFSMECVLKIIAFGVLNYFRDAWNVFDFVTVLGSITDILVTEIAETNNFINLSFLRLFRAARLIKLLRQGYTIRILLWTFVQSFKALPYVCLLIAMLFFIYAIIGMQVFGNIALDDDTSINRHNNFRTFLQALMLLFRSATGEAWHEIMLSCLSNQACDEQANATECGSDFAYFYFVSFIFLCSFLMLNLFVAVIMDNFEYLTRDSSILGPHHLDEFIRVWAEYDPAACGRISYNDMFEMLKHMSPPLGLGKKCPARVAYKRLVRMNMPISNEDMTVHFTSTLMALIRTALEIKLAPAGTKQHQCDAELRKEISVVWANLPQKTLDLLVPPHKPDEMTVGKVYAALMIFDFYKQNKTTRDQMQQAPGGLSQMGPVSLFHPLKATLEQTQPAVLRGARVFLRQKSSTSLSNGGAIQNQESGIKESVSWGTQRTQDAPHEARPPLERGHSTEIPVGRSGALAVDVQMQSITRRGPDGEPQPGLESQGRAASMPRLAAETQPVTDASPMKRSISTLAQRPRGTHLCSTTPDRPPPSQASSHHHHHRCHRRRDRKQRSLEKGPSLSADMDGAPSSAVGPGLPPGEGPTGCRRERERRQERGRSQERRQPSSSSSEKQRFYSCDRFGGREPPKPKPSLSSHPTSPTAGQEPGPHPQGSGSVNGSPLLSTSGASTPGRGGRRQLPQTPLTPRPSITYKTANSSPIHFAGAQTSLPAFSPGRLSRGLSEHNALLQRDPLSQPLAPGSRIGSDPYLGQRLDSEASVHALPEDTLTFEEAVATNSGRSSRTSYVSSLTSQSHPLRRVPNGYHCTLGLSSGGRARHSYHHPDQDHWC

As a reminder, the inhibition is the change of the read-out against control, counted positive when it falls. Regarding `COc1cccc(CC(Cc2nc3ccccc3[nH]2)c2nc3ccccc3[nH]2)c1` (stereo not given), the inhibition is 4.4% (inactive).
With `CCOC(=O)c1c(-c2ccccc2)oc2ccc(OC(C)=O)cc12`, the inhibition was 7.9% (inactive).
The same measure, in the same setting: as for `Cc1ccc(NC(=O)CN2C(=O)S/C(=C/c3ccc(-c4cccc(C(=O)O)c4)o3)C2=O)cc1`, the figure is 62.3% (active).
Consider `CCCCc1nc2sc3c(=O)n(N)cnc3c2c2c1CCCC2`, for which the inhibition is 8.9% (inactive).
Still for that read-out and setting: as for `O=C(CSc1nc2scc(-c3ccco3)c2c(=O)n1-c1ccccc1)NCC1CCCO1` (stereo not given), the figure is 55% (active).
With `CCc1ccccc1N1CSC2=C(C#N)C(c3cc(OC)c(OC)cc3OC)CC(=O)N2C1` (stereo not given), the inhibition was 75.6% (inactive). Further, the inhibition under setting [1] is 34.5%.
Consider `Cc1nc(C(C)N(C)Cc2nc(Cc3ccccc3F)no2)c(C)s1` (stereo not given), for which the inhibition is -15.7% (inactive).
Regarding `COc1ccc(NC(=O)c2cc3c(CO)cnc(C)c3oc2=Nc2cccc(C)c2)c(OC)c1`, the inhibition was 10.6% (inactive).
As to `Cc1ncc(CO)c(/C=N/NC(=S)Nc2ccc(Cl)c(Cl)c2)c1O`, the inhibition was 50.4% (inactive). Under setting [1], the inhibition came to 30.4%.
In the case of `O=C1c2ccccc2C(=O)N1C/C=C/CN1C(=O)c2ccccc2C1=O`, the inhibition is 0% (inactive).
Same read-out and setting: the same measure for `COc1ccc(/C=C2\SC(=O)N(CCC(=O)Nc3ccc(S(=O)(=O)Nc4nccs4)cc3)C2=O)cc1`: 25.3% (inactive); for `CC(C)(C)c1ccc(C(=O)N/N=C/c2ccc(OCCCF)cc2)cc1`: 21.6% (inactive); for `Cc1ccc(S(=O)(=O)N(C)CC(=O)OCC(=O)N2CCCC2=O)cc1`: -12.9% (inactive).
Regarding `CNC(=S)N(CCc1ccccc1)Cc1cc2cc(OC)c(OC)cc2[nH]c1=O`, the inhibition was 65.8% (active).
As to `CCCCOC(=O)/C(=C/C=C/c1ccccc1)NC(=O)c1ccccc1`, the inhibition is 7.4% (inactive).
As for `NC(=O)C1CCN(CC(=O)c2c[nH]c3ccc(F)cc23)CC1`, the inhibition was 1.6% (inactive).
Consider `C=C(C)Cn1c(C2CC(=O)N(Cc3ccccc3)C2)nc2ccccc21` (stereo not given), for which the inhibition is -9.9% (inactive).
`CC(C)OC(=O)c1cc2c(ccn2-c2ccc(F)cc2)n1CC(=O)N1CCN(C(=O)c2ccco2)CC1`: the inhibition was 40.4% (inactive).
Regarding `O=[N+]([O-])C(=c1ccc2c(c1)N1C3=C(CCCC3)CC3CCCCC31N=2)[N+](=O)[O-]` (stereo not given), the inhibition is 51.6% (active). Besides, the inhibition under setting [1] is 92.8%.
With `O=C(NCc1ccccc1)c1sc(=S)n2c1[nH]c(=O)c1ccccc12`, the inhibition is -8.6% (inactive).
Same read-out and setting: the same measure for `N#Cc1c(-c2ccccc2)cc(-c2ccco2)c(C#N)c1N`: 53.5% (active).
Take `Cc1cc(C)cc(NC(=O)CCC(=O)N2CCSc3ccccc32)c1`: the inhibition was -4.1% (inactive).
In the case of `CCc1cc2c(=O)c(-c3nc4ccccc4[nH]3)coc2c(CN2CCCCC2)c1O`, the inhibition is 9.7% (inactive).
For `Cc1cccc(C)c1-n1c(C)nn(CC2CC2)c1=O`, the inhibition is -5.7% (inactive).
In the case of `COc1ccc(C(=O)NCCCOc2cccc(NC(C)=O)c2)cc1`, the inhibition is 21.8% (inactive).
Regarding `CN(c1ccccc1)c1ccc(/C=C(\CCC(=O)O)c2nc3ccccc3s2)cc1[N+](=O)[O-]`, the inhibition was 54.7% (active).
Take `O=C(Nc1ccc2oc(-c3ccccc3Cl)nc2c1)c1ncn[nH]1`: the inhibition was 28.3% (inactive).
In the case of `CC(C)(C)C1CCC(=NNC(=O)C(=O)NC2CCCCC2)CC1` (stereo not given), the inhibition is 2.1% (inactive).
In the case of `O=C(N/N=C/c1ccc([N+](=O)[O-])o1)c1cc(-c2ccc(-c3ccccc3)cc2)nc2ccccc12`, the inhibition is 59.1% (active).
For `Cc1ccc(C)c(N2CCN(C(=O)CCn3c(=S)[nH]c4cc5c(cc4c3=O)OCO5)CC2)c1`, the inhibition was 4.3% (inactive).
Turning to `CCOC(=O)C1=C(C)NC(=O)NC1c1ccc(Cl)cc1Cl` (stereo not given), the inhibition is -3.7% (inactive).
For `COc1ccc(NC(=O)c2c(NC(=O)CCC(=O)O)sc3c2CCCCC3)cc1`, the inhibition was 63.8% (inactive). For the same molecule, under setting [1], the inhibition turned out to be 9.3%.
For `CCN(CC)c1ccc(/C=N/NC(=O)c2c(Cl)c(C)nn2C)cc1`, the inhibition is 10.2% (inactive).
Same read-out and setting: the same measure for `Cc1ccc(N2CCN(/N=C/C=C/c3ccccc3)CC2)cc1`: 2.8% (inactive); for `Cc1ccc(/C=C/C(=O)Nc2ccc(O)c3c(=O)cc(-c4ccccc4Cl)oc23)cc1`: 13% (inactive).
Take `O=C(Nc1ccc(-c2nc3ccccc3o2)cc1)c1ccc2c(c1)OCO2`: the inhibition is 66.2% (active).
For `O=C(NCc1ccco1)c1cnc2ccccn2c1=O`, the inhibition is 0.3% (inactive).
Turning to `Cc1nsc(Nc2ccccc2)c1C#N`, the inhibition was 36.6% (inactive).
With `CCC(=O)Nc1ccc(C(=O)CSc2nc3ccc(C)cc3[nH]2)cc1`, the inhibition was 32.1% (inactive).
With `CCOC(=O)c1ccc(N2C(=O)CC(C(=O)OC)=C2C)cc1`, the inhibition is 3.2% (inactive).
Turning to `O=C(Nc1cccc(NC(=O)c2sc3ccccc3c2Cl)c1)c1ccco1`, the inhibition was 12.7% (inactive).
As to `CCOC(=O)N1CCN(c2ccccc2OC)CC1`, the inhibition was -13.4% (inactive).
For the molecule `O=c1cc(O)c2sc(Nc3ccc(Cl)c(F)c3)nc2[nH]1`, the inhibition was 66.1% (inactive). The inhibition under setting [1] was 31.6%.
Regarding `O=C(CN1C(=O)C2CCCCC2C1=O)N1CCN(c2ncccn2)CC1` (stereo not given), the inhibition is 10.4% (inactive).
Turning to `O=C(N/N=C/c1ccc[nH]1)c1ccc(O)cc1`, the inhibition is 38.2% (inactive).
Consider `O=C([C@@H]1Cc2ccccc2CN1)N1CCN(Cc2ccccc2)CC1`, for which the inhibition was 8.9% (inactive).
Still for that read-out and setting: as for `O=c1cc2oc3cc(O)c(O)cc3c(-c3ccccc3[N+](=O)[O-])c-2cc1O`, the figure is 15.9% (inactive).
For the molecule `O=C(Nc1ccc(C2=NCCN2)cc1)c1ccc(C(=O)Nc2ccc(C3=NCCN3)cc2)c([N+](=O)[O-])c1`, the inhibition was 30.7% (inactive).
Same read-out and setting: as for `CCC(C(=O)N1CCOCC1)n1nc(C)c2sc3ccccc3c2c1=O` (stereo not given), the figure is 12.1% (inactive).
The same measure, in the same setting: the same measure for `COc1ccc(CN(C(=O)c2cc(=O)c3cc(C)cc(C)c3o2)C2CCS(=O)(=O)C2)cc1` (stereo not given): 0% (inactive).
With `CCC(C)(C)n1nnnc1C(c1ccc(Cl)cc1)N1CCN(C)CC1` (stereo not given), the inhibition is -3.8% (inactive).
For the molecule `CCOC(=O)c1c(NC(=O)COC)sc(C(C)=O)c1C`, the inhibition was 6.4% (inactive).
For the molecule `Cc1ccc(N2C(=O)c3ccc(C(=O)O)cc3C2=O)cc1C`, the inhibition is -1.3% (inactive).
`O=C1CC(c2ccco2)Cc2nc(Nc3nc(-c4ccccc4)c4ccccc4n3)ncc21` (stereo not given): the inhibition was 52.4% (active).
For the molecule `NC(=S)n1[nH]c(-c2ccc([N+](=O)[O-])cc2)c(N=Nc2cccc(Cl)c2)c1=O`, the inhibition was 64.1% (inactive). In addition, the inhibition under setting [1] amounted to 12.7%.
Take `COCCNC(=O)c1cccc(Nc2nc(-c3ccccc3)c3cc(Cl)ccc3n2)c1`: the inhibition is 54.5% (active).
As to `Clc1ccccc1-c1nnc2sc(-c3ccc(Br)o3)nn12`, the inhibition is -3.6% (inactive).
The same measure, in the same setting: as for `Cc1ccc2c(Cl)cc(Cl)c(OCC(=O)NCc3ccco3)c2n1`, the figure is 56.6% (active); as for `COc1ccc2nc3ccccc3nc2c1`, 23.5% (inactive); as for `CCc1cccc(C)c1NC(=O)CSc1nc2ccc(N3C(=O)c4ccccc4C3=O)cc2s1`, 17.8% (inactive).
The same measure, in the same setting: as for `Cc1ccc(C(=O)NCCc2nnc3ccc(NCc4ccc5c(c4)OCO5)nn23)cc1`, the figure is -1.4% (inactive); as for `O=C1OC(c2ccc(F)cc2)=C/C1=C\c1ccc([N+](=O)[O-])o1`, 73% (active).
Still for that read-out and setting: the same measure for `CSc1nc(-c2ccc(C)cc2)[nH]c1S(=O)(=O)c1ccccc1`: -18.4% (inactive); for `N=C1S/C(=C\c2ccc(-c3cccc(Cl)c3)o2)C(=O)N1c1nccs1`: 35.6% (inactive).
Turning to `COc1cc(/C=C2\SC(N)=NC2=O)ccc1OCC(=O)Nc1ccc(C)cc1`, the inhibition is 61.4% (active).
Take `Cc1ccc(NC(=O)Cn2c(C)cc(C)c(C#N)c2=O)c(Cl)c1`: the inhibition is 2.7% (inactive).
For `COc1cc(OC)c(C2CC(=O)N3CN(c4ccc(C)cc4)CSC3=C2C#N)cc1OC` (stereo not given), the inhibition is 65.7% (inactive). Under setting [1], the inhibition was 14.9%.
For `CCOC(=O)/C=c1\s/c(=C\c2c(OCC)ccc3ccccc23)c(=O)n1CC(=O)NCC1CCCO1` (stereo not given), the inhibition is 10.3% (inactive).
